Measurements as given in the supplement of paper PMC3334620.
In all, about 33,000 sequences were measured (“E-score (-0.5 to 0.5)”: median about -0.043, highest 2% from about 0.37 on). What follows is part of a selection rich in the highest values, with near analogues and random picks from the rest.

These sequences were tested against T1, Upc2 (UniProt Q12151) (assay: PBM E-score (8-mer binding enrichment) (E-score (-0.5 to 0.5)); higher = stronger / more preferred TF binding). Details: protein concentration: 200 nM; construct: GST-full length.
T1 sequence: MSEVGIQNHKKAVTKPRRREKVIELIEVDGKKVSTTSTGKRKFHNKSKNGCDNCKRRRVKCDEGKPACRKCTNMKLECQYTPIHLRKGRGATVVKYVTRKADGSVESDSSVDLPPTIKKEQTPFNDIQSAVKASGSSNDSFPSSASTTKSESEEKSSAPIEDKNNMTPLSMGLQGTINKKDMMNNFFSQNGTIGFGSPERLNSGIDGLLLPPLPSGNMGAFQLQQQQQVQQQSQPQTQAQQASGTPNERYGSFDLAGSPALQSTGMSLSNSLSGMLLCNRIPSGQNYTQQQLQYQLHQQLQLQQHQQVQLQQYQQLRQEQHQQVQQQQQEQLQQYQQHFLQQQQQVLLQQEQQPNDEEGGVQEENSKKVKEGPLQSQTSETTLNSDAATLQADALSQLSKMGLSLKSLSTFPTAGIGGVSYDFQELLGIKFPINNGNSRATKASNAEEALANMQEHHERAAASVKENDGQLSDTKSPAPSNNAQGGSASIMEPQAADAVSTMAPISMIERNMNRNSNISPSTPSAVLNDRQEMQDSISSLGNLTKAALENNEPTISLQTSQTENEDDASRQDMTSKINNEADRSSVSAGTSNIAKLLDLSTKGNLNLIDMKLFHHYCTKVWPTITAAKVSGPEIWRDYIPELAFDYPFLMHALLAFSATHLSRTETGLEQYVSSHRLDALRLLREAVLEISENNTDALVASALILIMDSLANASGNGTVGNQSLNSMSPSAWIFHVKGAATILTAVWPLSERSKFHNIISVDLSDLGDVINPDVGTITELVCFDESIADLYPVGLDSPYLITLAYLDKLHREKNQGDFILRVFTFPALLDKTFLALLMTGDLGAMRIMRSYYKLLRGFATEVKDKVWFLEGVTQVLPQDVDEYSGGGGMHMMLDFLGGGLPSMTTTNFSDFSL
Procedure, shortened: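 For each ungapped eight-base word taken together with its reverse complement, the Universal PBM Analysis Suite assigned an E-score. Binding data came from GST-tagged yeast transcription factors, applied at about 100-200 nM, on universal all-10-mer Agilent arrays made double-stranded by primer extension. Fluorescent anti-GST marked bound protein, and scans were normalised with masliner.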

Compared with CCTCGTCG, CCTCGTAG is higher in “PBM E-score” value: 0.195 for the first, 0.389 for the second.

Going from TCTCGTAA to CCTCGTGA, the “PBM E-score” value falls from 0.434 to 0.168.

Compared with CCTCGTAA, TCACGTAA is lower in “PBM E-score” value: 0.444 for the first, 0.0344 for the second.

First: CATCACTA
Second: CACTTTCA
The “PBM E-score” value of the first is lower: -0.183 for the first, -0.151 for the second.

First: CCTACACA
Second: CGAGAGAA
The “PBM E-score” value of the first is lower: -0.118 for the first, 0.113 for the second.

Going from CCTCAGTA to GCTCGTGA, the “PBM E-score” value rises from -0.0614 to 0.00182.

Going from GCTCGTAA to GCTCGTAC, the “PBM E-score” value rises from 0.456 to 0.477.

Going from ACTCGTCC to ACTCGTCA, the “PBM E-score” value rises from -0.141 to -0.0246.

Going from ACTCGTAG to ACTCGTAC, the “PBM E-score” value rises from 0.353 to 0.472.

Going from GCTCGTCC to ACTCGTAA, the “PBM E-score” value rises from -0.249 to 0.433.

Going from GCACGTAC to ACTCGTGC, the “PBM E-score” value falls from 0.227 to 0.0738.

First: GCTCGTCA
Second: CCTAAGGA
The “PBM E-score” value of the first is higher: 0.0569 for the first, -0.0656 for the second.

First: ACAAGCTC
Second: CCGTGGCC
The “PBM E-score” value of the first is higher: -0.0437 for the first, -0.206 for the second.

First: CCAAGTGG
Second: ATGCAACG
The “PBM E-score” value of the first is lower: -0.186 for the first, 0.113 for the second.

First: ACCCCTGC
Second: ATGACTCA
The “PBM E-score” value of the first is lower: -0.412 for the first, 0.029 for the second.

Going from CAGCCTCA to CTCTCAAG, the “PBM E-score” value falls from -0.0411 to -0.308.

Compared with AGATATGC, ACTCGGAT is higher in “PBM E-score” value: -0.186 for the first, 0.252 for the second.

Compared with ACTCGTCT, ACTCGTAT is higher in “PBM E-score” value: 0.167 for the first, 0.483 for the second.

Going from ATCGATCC to CATCCACA, the “PBM E-score” value falls from -0.00332 to -0.0464.

Going from CTAAGCGA to CTAAGCTA, the “PBM E-score” value falls from 0.416 to 0.015.

Going from GTAAGCGA to CTAAGCGC, the “PBM E-score” value falls from 0.388 to 0.14.

First: GGAAGCGA
Second: ATAAGCGA
The “PBM E-score” value of the first is lower: 0.145 for the first, 0.347 for the second.

Compared with CCATCGAC, ATGGGAGA is lower in “PBM E-score” value: -0.247 for the first, -0.251 for the second.

First: AACCGGTT
Second: ACTCTAGC
The “PBM E-score” value of the first is higher: 0.107 for the first, -0.12 for the second.

Going from GGAACTGA to AACGCTGA, the “PBM E-score” value rises from -0.0729 to 0.0761.

Going from CTAGTGAA to CTCGTTGA, the “PBM E-score” value rises from -0.126 to 0.313.

First: CCCGTTCC
Second: AACGTTCC
The “PBM E-score” value of the first is higher: 0.327 for the first, 0.152 for the second.

First: CTCGTTCC
Second: AGCGTTCC
The “PBM E-score” value of the first is higher: 0.479 for the first, 0.117 for the second.

First: CTCGTTCA
Second: ATCGTTCC
The “PBM E-score” value of the first is higher: 0.476 for the first, 0.43 for the second.

Compared with CACGTTCA, CGCGTTCC is higher in “PBM E-score” value: 0.092 for the first, 0.223 for the second.

Compared with GACGTTCA, GTCGTTCA is higher in “PBM E-score” value: 0.0943 for the first, 0.467 for the second.

Going from GGCGTTCA to AAATGGCG, the “PBM E-score” value falls from 0.0581 to -0.0033.

Going from AGCTAATC to ATCAAAAC, the “PBM E-score” value rises from -0.0679 to 0.0147.

First: ACACTGTA
Second: ATCGAAGC
The “PBM E-score” value of the first is higher: 0.106 for the first, -0.00965 for the second.

First: GGTGTGGA
Second: AGCGTTCA
The “PBM E-score” value of the first is higher: 0.00988 for the first, -0.0376 for the second.

Going from AACGTTCG to ATCGTTCG, the “PBM E-score” value rises from 0.212 to 0.384.

Compared with AACGTTCA, ATCGTTGG is lower in “PBM E-score” value: 0.212 for the first, 0.0354 for the second.

Going from ATCGTTCA to TCTTGAAA, the “PBM E-score” value falls from 0.443 to 0.0803.

Compared with ACAGCGCT, CTCTGTCC is lower in “PBM E-score” value: 0.128 for the first, -0.116 for the second.

Going from CTATTGAC to ACTTCGTG, the “PBM E-score” value rises from -0.166 to 0.0872.

Compared with CCTTCGCA, GCTTCGCA is higher in “PBM E-score” value: 0.0293 for the first, 0.186 for the second.

First: CCTTCGTA
Second: ACTTCGTA
The “PBM E-score” value of the first is higher: 0.441 for the first, 0.429 for the second.

Going from GCTTCGTA to CCTTCGTC, the “PBM E-score” value falls from 0.449 to 0.00619.

Compared with ACTTCGTC, GCTTCGGA is higher in “PBM E-score” value: 0.0529 for the first, 0.102 for the second.
